Laboratory results from the supplement of paper PMC11732987, “Enantioselective OTUD7B fragment discovery through chemoproteomics screening and high-throughput optimisation” (Communications Chemistry, 2025).

Legend:
Experiment in all cases: log2 ratio of Biotin-Ahx-Ub-VS probe labelling (fragment/DMSO); higher = less target engagement (more negative = stronger competition), active = hit call of the paper (q ≤ 0.05, log2 ratio ≤ -1)
Conditions in all cases: compound concentration: 200 uM; treatment time: 3 h
USP34 = USP34 (UniProt Q70CQ2)
Sequence of USP34 (Q70CQ2 whole entry, the tested form may be a part): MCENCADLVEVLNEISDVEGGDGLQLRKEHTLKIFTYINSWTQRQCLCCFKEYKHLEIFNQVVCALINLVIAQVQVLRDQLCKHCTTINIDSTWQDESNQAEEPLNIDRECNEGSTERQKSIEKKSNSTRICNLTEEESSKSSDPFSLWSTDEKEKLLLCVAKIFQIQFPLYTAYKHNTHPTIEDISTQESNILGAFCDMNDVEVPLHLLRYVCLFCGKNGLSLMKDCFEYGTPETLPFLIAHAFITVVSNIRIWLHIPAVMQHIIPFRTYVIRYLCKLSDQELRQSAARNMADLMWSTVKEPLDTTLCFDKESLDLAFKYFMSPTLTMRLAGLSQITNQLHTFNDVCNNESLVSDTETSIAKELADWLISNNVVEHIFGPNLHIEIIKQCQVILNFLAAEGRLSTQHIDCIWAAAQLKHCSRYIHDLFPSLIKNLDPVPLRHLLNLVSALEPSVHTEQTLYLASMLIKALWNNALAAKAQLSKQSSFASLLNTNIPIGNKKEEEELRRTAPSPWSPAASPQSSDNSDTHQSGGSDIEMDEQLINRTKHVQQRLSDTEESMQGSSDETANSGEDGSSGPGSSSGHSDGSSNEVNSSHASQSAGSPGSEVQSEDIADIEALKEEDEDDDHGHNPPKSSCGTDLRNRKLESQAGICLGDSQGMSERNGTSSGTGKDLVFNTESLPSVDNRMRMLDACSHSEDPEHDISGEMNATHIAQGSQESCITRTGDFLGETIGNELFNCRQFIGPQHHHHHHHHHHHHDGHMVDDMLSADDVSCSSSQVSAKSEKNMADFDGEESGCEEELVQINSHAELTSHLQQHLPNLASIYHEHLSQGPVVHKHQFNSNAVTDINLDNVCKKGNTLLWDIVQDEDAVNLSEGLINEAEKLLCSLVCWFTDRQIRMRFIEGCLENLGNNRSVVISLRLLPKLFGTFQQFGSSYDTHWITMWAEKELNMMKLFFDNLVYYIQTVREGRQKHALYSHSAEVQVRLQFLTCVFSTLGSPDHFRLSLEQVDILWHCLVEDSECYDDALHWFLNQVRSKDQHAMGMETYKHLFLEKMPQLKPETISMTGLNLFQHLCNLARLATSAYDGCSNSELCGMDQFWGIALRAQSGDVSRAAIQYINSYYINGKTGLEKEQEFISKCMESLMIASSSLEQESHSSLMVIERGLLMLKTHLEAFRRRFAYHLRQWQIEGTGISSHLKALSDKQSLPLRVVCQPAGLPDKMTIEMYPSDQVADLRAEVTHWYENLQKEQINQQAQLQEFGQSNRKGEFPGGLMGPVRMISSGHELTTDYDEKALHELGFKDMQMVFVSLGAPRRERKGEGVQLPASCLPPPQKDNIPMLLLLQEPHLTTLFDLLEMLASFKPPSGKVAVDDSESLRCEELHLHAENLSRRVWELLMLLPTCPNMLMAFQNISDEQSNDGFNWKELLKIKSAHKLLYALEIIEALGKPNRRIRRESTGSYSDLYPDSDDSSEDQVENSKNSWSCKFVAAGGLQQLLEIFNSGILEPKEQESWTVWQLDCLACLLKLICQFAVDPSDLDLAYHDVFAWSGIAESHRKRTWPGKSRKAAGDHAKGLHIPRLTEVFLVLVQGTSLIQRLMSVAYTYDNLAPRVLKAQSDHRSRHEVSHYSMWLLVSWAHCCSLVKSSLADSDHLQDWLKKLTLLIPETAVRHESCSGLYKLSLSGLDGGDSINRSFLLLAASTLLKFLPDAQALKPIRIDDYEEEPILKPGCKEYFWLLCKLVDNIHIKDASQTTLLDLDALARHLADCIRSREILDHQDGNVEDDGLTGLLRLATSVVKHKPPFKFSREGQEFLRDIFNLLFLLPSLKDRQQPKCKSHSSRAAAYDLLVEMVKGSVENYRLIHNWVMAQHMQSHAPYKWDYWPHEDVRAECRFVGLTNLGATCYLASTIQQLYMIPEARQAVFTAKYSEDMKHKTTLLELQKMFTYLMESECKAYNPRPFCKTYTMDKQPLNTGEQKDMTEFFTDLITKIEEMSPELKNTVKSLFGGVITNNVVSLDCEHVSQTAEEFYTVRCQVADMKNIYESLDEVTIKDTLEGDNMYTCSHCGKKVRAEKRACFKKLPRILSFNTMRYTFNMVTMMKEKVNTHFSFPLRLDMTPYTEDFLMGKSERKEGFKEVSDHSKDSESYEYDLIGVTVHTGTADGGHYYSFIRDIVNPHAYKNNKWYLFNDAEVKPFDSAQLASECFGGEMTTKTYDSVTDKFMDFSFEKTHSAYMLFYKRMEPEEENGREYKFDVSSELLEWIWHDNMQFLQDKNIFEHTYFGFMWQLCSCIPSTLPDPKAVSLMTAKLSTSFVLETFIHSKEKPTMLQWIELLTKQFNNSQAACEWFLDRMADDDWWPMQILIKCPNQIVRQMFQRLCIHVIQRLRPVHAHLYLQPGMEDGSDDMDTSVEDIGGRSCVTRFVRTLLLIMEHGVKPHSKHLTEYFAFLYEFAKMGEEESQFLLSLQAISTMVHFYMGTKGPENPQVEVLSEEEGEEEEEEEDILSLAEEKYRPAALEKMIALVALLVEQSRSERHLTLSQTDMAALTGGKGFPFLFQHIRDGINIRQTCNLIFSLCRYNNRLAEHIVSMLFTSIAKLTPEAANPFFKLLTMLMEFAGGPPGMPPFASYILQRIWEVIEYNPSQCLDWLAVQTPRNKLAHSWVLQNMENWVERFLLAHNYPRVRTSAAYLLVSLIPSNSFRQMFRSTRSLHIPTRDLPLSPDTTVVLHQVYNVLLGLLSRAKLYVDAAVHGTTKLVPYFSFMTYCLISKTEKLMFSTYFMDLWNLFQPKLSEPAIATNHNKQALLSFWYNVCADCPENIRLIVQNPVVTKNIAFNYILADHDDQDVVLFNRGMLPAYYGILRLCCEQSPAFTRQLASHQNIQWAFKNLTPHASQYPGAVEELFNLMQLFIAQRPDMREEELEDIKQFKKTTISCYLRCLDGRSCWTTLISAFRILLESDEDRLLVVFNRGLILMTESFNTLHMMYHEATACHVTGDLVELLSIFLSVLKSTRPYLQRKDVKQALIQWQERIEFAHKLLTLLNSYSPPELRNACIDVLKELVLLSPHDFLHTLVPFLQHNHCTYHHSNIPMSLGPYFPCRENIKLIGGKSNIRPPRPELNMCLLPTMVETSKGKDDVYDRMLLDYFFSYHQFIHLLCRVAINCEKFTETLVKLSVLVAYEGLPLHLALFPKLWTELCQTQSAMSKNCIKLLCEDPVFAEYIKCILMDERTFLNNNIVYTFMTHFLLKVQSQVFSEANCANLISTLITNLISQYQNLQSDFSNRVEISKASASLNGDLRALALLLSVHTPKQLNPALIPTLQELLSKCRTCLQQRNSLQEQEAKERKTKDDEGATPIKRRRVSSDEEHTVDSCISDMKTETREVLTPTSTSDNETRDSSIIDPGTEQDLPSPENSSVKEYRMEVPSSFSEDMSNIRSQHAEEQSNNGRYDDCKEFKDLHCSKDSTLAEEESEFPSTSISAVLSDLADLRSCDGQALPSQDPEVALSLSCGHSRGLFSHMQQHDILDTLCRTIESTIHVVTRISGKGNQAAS
In short: (§1)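 The table lists average log2 ratios of fragment over vehicle, from an unpaired t-test on global-median-normalised Spectronaut label-free quantities. Proteins with ≥2 unique peptides were used. Samples were HEK293T lysate (495 µg) treated in triplicate with fragment at 200 µM or vehicle for 3 h, then with Biotin-Ahx-Ub-VS (0.5 µM final) for 1 h, with labelled DUBs NeutrAvidin-enriched and run by diaPASEF LC-MS/MS.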

USP36 = biological target: T1, USP36 (UniProt Q9P275)
T1 sequence (whole entry): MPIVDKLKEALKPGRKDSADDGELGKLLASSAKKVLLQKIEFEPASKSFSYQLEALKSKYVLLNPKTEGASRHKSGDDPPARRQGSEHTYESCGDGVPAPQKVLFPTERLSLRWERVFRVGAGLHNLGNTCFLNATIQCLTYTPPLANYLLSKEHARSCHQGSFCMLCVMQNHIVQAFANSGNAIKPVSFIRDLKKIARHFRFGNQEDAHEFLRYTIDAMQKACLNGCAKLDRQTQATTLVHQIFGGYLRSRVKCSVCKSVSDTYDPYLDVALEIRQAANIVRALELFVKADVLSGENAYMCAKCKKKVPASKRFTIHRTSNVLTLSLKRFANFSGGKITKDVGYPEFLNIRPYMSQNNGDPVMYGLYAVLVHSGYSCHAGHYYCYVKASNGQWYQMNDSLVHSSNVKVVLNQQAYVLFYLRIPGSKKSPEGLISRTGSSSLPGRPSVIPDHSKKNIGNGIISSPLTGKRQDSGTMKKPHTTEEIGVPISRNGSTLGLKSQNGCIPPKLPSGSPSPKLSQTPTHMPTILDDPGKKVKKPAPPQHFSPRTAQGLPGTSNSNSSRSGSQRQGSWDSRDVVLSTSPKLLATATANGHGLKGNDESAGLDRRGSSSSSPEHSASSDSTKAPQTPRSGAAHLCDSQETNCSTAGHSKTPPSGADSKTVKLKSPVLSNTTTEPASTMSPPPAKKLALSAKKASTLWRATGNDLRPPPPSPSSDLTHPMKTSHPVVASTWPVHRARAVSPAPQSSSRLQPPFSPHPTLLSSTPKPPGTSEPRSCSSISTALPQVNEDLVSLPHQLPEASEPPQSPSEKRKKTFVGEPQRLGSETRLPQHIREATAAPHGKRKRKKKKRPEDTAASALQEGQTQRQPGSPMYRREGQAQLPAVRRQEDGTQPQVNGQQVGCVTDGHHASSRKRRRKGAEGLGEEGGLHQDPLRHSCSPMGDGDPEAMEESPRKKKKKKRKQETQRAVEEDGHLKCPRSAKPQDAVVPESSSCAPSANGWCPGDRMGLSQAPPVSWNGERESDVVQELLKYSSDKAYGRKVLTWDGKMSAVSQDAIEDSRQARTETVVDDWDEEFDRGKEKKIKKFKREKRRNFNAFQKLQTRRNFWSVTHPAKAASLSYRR
In short: as §1

USP38 = biological target: T2, USP38 (UniProt Q8NB14)
T2 sequence (whole entry): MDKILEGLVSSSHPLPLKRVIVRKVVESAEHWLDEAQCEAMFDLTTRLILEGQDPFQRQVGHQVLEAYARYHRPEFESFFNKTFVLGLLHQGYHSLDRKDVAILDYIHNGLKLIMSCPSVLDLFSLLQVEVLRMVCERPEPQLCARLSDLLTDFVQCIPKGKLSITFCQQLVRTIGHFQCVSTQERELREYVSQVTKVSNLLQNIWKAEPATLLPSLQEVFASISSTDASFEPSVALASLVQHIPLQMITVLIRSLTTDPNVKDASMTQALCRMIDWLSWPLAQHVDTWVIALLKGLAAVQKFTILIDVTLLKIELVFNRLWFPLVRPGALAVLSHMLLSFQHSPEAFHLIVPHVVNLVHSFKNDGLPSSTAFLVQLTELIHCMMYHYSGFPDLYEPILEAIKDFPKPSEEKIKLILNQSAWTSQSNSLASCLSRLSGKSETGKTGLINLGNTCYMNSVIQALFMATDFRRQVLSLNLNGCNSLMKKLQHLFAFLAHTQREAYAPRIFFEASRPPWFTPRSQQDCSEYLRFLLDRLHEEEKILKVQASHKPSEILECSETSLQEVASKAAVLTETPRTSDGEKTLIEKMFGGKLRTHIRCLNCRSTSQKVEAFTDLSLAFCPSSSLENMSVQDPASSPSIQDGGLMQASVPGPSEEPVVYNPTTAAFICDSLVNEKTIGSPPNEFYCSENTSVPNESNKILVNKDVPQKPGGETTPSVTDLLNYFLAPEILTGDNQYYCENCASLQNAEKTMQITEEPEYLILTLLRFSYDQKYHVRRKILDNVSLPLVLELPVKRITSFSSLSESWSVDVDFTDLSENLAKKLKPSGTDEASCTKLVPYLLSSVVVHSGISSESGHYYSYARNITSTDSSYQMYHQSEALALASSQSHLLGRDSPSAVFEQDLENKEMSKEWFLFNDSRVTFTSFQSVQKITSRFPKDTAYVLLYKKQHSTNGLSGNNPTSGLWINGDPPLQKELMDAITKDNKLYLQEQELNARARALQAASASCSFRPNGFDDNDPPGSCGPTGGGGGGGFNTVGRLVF
In short: as §1

USP39 = biological target: T3, USP39 (UniProt Q53GS9)
T3 sequence (whole entry): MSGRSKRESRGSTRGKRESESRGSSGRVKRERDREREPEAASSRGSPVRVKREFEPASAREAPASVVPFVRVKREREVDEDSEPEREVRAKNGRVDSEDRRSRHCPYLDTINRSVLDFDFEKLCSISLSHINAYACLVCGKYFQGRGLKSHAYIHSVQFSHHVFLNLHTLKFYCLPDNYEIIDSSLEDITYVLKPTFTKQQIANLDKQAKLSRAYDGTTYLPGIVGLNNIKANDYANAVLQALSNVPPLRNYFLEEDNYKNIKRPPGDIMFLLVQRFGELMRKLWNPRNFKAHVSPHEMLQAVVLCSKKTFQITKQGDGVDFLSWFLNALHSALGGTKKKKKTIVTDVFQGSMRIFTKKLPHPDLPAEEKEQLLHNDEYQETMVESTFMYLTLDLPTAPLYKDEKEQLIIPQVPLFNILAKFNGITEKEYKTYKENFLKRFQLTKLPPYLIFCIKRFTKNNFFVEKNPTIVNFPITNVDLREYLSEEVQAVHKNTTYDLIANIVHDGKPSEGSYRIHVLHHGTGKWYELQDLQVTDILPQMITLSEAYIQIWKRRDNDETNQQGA
In short: as §1

USP4 = biological target: T4, USP4 (UniProt Q13107)
T4 sequence (whole entry): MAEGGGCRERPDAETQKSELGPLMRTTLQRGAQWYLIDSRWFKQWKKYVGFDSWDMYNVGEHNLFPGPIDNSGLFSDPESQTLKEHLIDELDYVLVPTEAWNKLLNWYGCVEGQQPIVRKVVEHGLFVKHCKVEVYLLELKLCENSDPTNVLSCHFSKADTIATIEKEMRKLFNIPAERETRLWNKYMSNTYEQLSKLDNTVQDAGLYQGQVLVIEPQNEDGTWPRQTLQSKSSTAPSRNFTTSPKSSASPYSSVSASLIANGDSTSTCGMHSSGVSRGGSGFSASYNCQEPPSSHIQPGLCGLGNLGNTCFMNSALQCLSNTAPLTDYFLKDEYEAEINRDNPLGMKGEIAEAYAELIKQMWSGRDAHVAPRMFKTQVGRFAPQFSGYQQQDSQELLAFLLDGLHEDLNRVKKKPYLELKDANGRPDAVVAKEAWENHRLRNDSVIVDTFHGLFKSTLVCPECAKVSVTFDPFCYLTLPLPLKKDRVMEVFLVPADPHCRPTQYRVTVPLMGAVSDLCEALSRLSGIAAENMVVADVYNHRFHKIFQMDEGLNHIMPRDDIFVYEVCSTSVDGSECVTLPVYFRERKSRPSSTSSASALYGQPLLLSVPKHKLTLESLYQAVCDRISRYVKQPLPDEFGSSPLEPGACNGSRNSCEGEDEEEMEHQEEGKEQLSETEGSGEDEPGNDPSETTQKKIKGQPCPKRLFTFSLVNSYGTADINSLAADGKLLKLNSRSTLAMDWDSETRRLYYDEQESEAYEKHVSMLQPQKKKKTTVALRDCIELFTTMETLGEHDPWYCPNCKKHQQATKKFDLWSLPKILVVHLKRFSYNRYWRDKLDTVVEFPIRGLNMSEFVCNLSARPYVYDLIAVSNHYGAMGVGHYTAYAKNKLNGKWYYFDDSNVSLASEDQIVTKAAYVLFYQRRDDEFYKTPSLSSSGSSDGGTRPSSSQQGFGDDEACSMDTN
In short: as §1

Measured: log2 ratio of Biotin-Ahx-Ub-VS probe labelling

Cc1cccnc1NC(=O)C1CCN(C(=O)CCl)CC1.Cl
inactive: USP34 -0.124 | USP36 -0.102 | USP38 -0.157 | USP39 0.0484 | USP4 0.0404
